Measurements as given in PubChem BioAssay AID1863 (Southern Research Specialized Biocontainment Screening …, 2009).
Hit rate of the full screen: of about 300,000 compounds, about 480 (0.16%) were called active.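 How the source made its calls: active means inhibition over 29.93%, a cutoff 3 SD above the screen mean, later confirmed by dose response; inconclusive means inhibition over 29.93% but no dose response follow-up; inactive means inhibition at most 29.93% or unconfirmed.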 Not all results are given here. Results with a measured potency or affinity are listed apart.

experiment: PhoP-dependent GFP reporter repression – Salmonella Typhimurium, primary screen (AID 1863);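 further: 0% = low Mg2+ inducing control and 100% = high Mg2+ repressing control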; settings: S. Typhimurium PhoP-regulated promoter GFP reporter, 4 h; at 50 µM; active compounds read high

inhibition, inactive:
O=C(N/N=C/c1ccccc1O)c1cccc2ccccc12 7.21%, COc1ccc(C(=O)N/N=C/c2c[nH]c3ccccc23)cc1 4.37%, O=C(N/N=C/c1ccccc1F)c1cccc2ccccc12 -1.58%, COc1ccc2cc(C(=O)N/N=C/c3sc4ccccc4c3O)ccc2c1 9.41%, CCC(=O)N1CCc2cc(Br)cc(S(=O)(=O)CCC(=O)NCCOC)c21 1.63%, COC(=O)[C@@H](NC(=O)Nc1ccc(OC(F)(F)F)cc1)C(C)C -9.58%, O=C1CC(c2ccccc2Cl)Cc2c1cnn2-c1nc2ccccc2s1 (configuration not stated) -5.22%, Cc1nn(C)c(C)c1CN(C)C(=O)CCCC(=O)O -3.44%, CCOc1ccccc1-c1ccc(C(=O)NCc2ccccc2)o1 -2.75%, Cc1c(Cl)cccc1NC(=O)CNC(=O)c1ccc(F)cc1 -6.63%, O=C1C(=O)N(CCO)C(c2cccc(F)c2)/C1=C(\O)c1ccc(Cl)cc1 (configuration not stated) 0.663%, O=C(COC(=O)CCCN1C(=O)c2cccc3cccc(c23)C1=O)Nc1cccc(Br)c1 5.32%, Cc1ccc(C2=NN(CC(=O)NCc3ccccn3)C(=O)CC2)cc1 15.1%, O=C(Nc1cccc(Cl)c1)NC1CCS(=O)(=O)C1 (configuration not stated) 0.08%, CCCCCC[N+](C)(C)CC/C=C1/c2ccccc2Sc2ccc(Cl)cc21 -5.82%, CCCCCCCCCCC[N+](C)(C)CC/C=C1/c2ccccc2Sc2ccc(Cl)cc21 0.18%, CCC(Sc1ccccc1C(=O)O)C(=O)O (configuration not stated) -0.12%, O=C(O)c1ccccc1SSc1ccccc1C(=O)O -0.72%, O=C1C(Cl)=C(Nc2ccccc2)C(=O)c2ccccc21 4.63%, CCNC1=C(Cl)C(=O)c2ccccc2C1=O 22.7%, O=C(CCCN1C(=O)c2ccccc2C1=O)Nc1ccccn1 -1.86%, CCC1(c2ccccc2)NC(=O)N(CC(=O)Nc2cc(S(=O)(=O)N3CCOCC3)ccc2OC(C)C)C1=O (configuration not stated) -0.1%, COc1ccc(C(=O)CCC(=O)NCCc2c[nH]c3ccccc23)cc1 8.52%, Cc1cccc(NS(=O)(=O)c2cccs2)c1 16.6%, Cc1nc([N+](=O)[O-])c(Br)n1CC(=O)c1ccc(Br)cc1 8.26%, Cc1nc([N+](=O)[O-])c(Br)n1CC(=O)c1ccc(F)cc1 7.24%, O=[N+]([O-])c1c(Nc2ccc(O)cc2)cc(Cl)c2nonc12 20%, Nc1cc(N2CCCCCC2)c2nonc2c1[N+](=O)[O-] -3.85%, Nc1cc(Nc2ccccc2)c2nonc2c1[N+](=O)[O-] -3.49%, O=[N+]([O-])c1c(Nc2ccccc2O)cc(Cl)c2nonc12 16.1%, Cc1c(NC(=O)c2ccc(S(=O)(=O)N3CCOCC3)cc2)c(=O)n(-c2ccccc2)n1C -7.51%, OCCC1CN(Cc2cccn2-c2ccccn2)CCN1C1CCCC1 (configuration not stated) -4.15%, COc1ccccc1C(c1nnnn1C1CCCC1)N1CCN2CCCC2C1 (configuration not stated) 2.8%, CCC1(C)Cc2c(sc3nc(SCC(=O)c4ccccc4)[nH]c(=O)c23)CO1 (configuration not stated) -14.9%, Nc1nonc1C(=O)N/N=C/c1ccc(Br)o1 -2.96%, Nc1nonc1-n1nnc(C(=O)N/N=C/c2ccc(Br)cc2)c1CSC1=NCCS1 44.3%, Nc1nonc1-n1nnc(C(=O)N/N=C/c2c(Cl)cccc2Cl)c1CSC1=NCCS1 6.32%, Nc1nonc1C(=O)N/N=C/c1cc2c(cc1Br)OCO2 3.06%, O=C(NCc1ccco1)C1CCCN(S(=O)(=O)c2ccc(Cl)cc2)C1 (configuration not stated) 0.1%, COc1ccc(-c2cccc(NC(=O)COc3ccc(Cl)cc3)c2)nn1 -8.03%, CCCCCCCCCC[n+]1cccc(C(=O)N(CC)CC)c1 11%, CCCCCCCC[n+]1cccc(C(=O)N(CC)CC)c1 7.46%, CCC(=O)NC(=S)Nc1ccc(N2CCN(C(=O)c3ccc(Cl)cc3)CC2)cc1 2.66%, CC(=O)/C=C1\SC(CC(=O)O)C(=O)N1c1ccccc1 (configuration not stated) -3.51%, COc1ccc2nc(SCC(N)=O)cc(C)c2c1 -2.01%, CC1CCN(CC(O)CN2c3ccccc3Sc3ccccc32)CC1 (configuration not stated) 11.3%, CN1CCCC(CN2c3ccccc3Sc3ccccc32)C1 (configuration not stated) 5.69%, O=C(O)c1cccc(N/N=C/c2cc(Br)cc(Br)c2O)c1 -5.01%, Cc1c(N=Cc2cc(Br)cc(Br)c2O)cccc1C(=O)O 20.2%, N#CCCn1nc(-c2ccccc2)c2ccccc2c1=O 0.37%, Cc1ccc(N2C(=O)Nc3ccccc3C2(O)C(=O)N2CCN(c3ccccn3)CC2)cc1C (configuration not stated) 1.22%, O=C(CS(=O)(=O)c1ccccc1)NC1CCCCC1 -0.8%, CC(CC(=O)Nc1ccccc1)NCCCN1CCCC1=O (configuration not stated) -13.5%, COc1ccc(C(=O)Nc2ccccc2C(=O)N2CCCCC2C)cc1 (configuration not stated) -7.49%, Cc1ccc(S(=O)(=O)N2CC(=NN=C(N)N)C2)cc1 6.04%, NC(N)=NN=C1CCC(c2ccccc2)CC1 (configuration not stated) -4.95%, COc1ccc(/C=N/NC(=O)c2ccc(COc3ccccc3Cl)o2)cc1 2.77%, CC(=O)Nc1ccc(Nc2nnc(-c3ccc(C)c(S(N)(=O)=O)c3)c3ccccc23)cc1 -2.89%, CC(C)(C)C1=CC(=O)C(N2CCOCC2)=CC1=O -2.73%, CC1=C(C)C(=O)C(N2CCOCC2)=CC1=O -8.01%, CC(NC(=O)COc1ccc(Oc2ccccc2)cc1)C(=O)O (configuration not stated) -6.64%, CC(=O)c1cccc(NC(=O)Nc2ccccc2)c1 4.67%, Oc1c(C(c2ccc(Cl)cc2)N2CCCC2)cc(Cl)c2cccnc12 (configuration not stated) 4.49%, CCC(=O)NC(c1ccc(OC)cc1)c1cc(Cl)c2cccnc2c1O (configuration not stated) 2.08%, CCOC(=O)N1CCN(S(=O)(=O)c2cccc3cccnc23)CC1 -11%, O=C(NC(c1ccc(Cl)cc1)c1cc(Cl)c2cccnc2c1O)c1cccnc1 (configuration not stated) 6.03%, COc1ccc(C(NC(C)=O)c2cc(Cl)c3cccnc3c2O)cc1OC (configuration not stated) 3%, CN1CCN(C(c2ccc(C(F)(F)F)cc2)c2ccc3cccnc3c2O)CC1 (configuration not stated) 0.72%, CN1CCN(C(c2cccnc2)c2ccc3cccnc3c2O)CC1 (configuration not stated) -7.68%, OCCN1CCN(C(c2cccs2)c2ccc3cccnc3c2O)CC1 (configuration not stated) -47.6%, CCC(c1nnnn1C(C)(C)CC)N(CCCN1CCOCC1)Cc1cc2cccc(C)c2[nH]c1=O (configuration not stated) 1.45%, CCn1nc(C)c(/C=N/NC(=O)Cn2nc(C)cc2C)c1C -4.2%, CCCCNC(=O)c1cc(-c2ccc(OC)c(OC)c2)on1 3.01%, Cc1c(C#N)c(N)nc2c3c(sc12)NC(=O)CC3c1ccccc1 (configuration not stated) -5.65%, COc1cccc(NC(=O)c2cc([N+](=O)[O-])ccc2NCc2cccnc2)c1 -4.37%, CCOC(=O)c1cn(CC(=O)Nc2cccc(F)c2)nn1 -11.4%, O=C(Cn1c(C(=O)O)cc2ccccc21)c1ccccc1 -2.79%, Cc1ccc(N2C(=O)N(CC(=O)N3CCOCC3)C(=O)C2C)cc1 (configuration not stated) 2.04%, COC(C(=O)Nc1ccnn1C1CCN(C(=O)c2ccc(C)cc2)CC1)c1ccccc1 (configuration not stated) 5.45%, O=S1(=O)CCOC[C@H](CC2CCCCC2)N1Cc1cccc(C(F)(F)F)c1 9.84%, O=C(NC(c1ccccc1)c1cc(Cl)c2cccnc2c1O)c1cccnc1 (configuration not stated) -10.8%, CC(=O)NC(c1ccccc1)c1cc(Cl)c2cccnc2c1O (configuration not stated) 18.9%, CC(=O)NC(c1ccc(C)cc1)c1cc(Cl)c2cccnc2c1O (configuration not stated) -1.88%, COc1ccc(C(NC(C)=O)c2cc(Cl)c3cccnc3c2O)cc1 (configuration not stated) 5.56%, CCC(=O)NC(c1cccs1)c1cc(Cl)c2cccnc2c1O (configuration not stated) 14.8%, Oc1c(C(c2ccccn2)N2CCC(Cc3ccccc3)CC2)cc(Cl)c2cccnc12 (configuration not stated) -3.77%, CCOc1ccc(C(Nc2cccnc2)c2cc(Cl)c3cccnc3c2O)cc1 (configuration not stated) 3.11%, CCCc1cc(=O)[nH]c(SCC(=O)Nc2ccc(Br)cc2)n1 -7.86%, CC1CCN(S(=O)(=O)c2ccc3c(c2)c(=O)c(C(=O)NCc2ccccc2Cl)cn3C)CC1 5.92%, Cc1ccc(/C=C/C(=O)c2ccccc(=O)c2O)c(C)c1 7.66%, O=C(/C=C/c1ccccc1Cl)c1ccc(O)cc1 2.4%, Cc1cccc(/C=C/C(=O)c2cc(Br)ccc(=O)c2O)c1 23.4%, Cc1ccc2occ(/C=C/C(=O)c3ccccc3O)c(=O)c2c1 1.62%, O=C(/C=C/c1ccc(O)c(O)c1)c1ccccc1O -12%, O=C(/C=C/c1ccccc1Cl)c1ccc[nH]1 11.1%, C=CCNC(=O)CSc1nnc(-c2ccccn2)n1Cc1ccccc1 7.3%, CCOC(=O)c1ccc(NC(=O)c2ccccc2N(C)S(=O)(=O)c2ccccc2)cc1 1.33%
